PubChem BioAssay (EPA / NIEHS)
Results filed as inconclusive are left out. Activity calls are given as the source filed them. Rule for the calls: active = hit-call score of the fitted dose curve at least 0.9, where 1 is the maximum; inconclusive = response in the unintended direction; inactive = score below 0.9.

Tested on: rabbit Platelet Activating Factor Receptor (PAF), gene 100354046
Test: NVS_GPCR_rabPAF: NovaScreen (NVS) G Protein-Coupled Receptor Assay for rabbit Platelet Activating Factor Receptor (PAF) (AID 2283287)
Summary of the method: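 Rabbit platelet membrane preparation; radioligand displacement read by filter-based scintillation counting 1 h after dosing, loss of signal versus DMSO. Primary screen in duplicate at 25 uM, actives followed up in concentration series.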

Row | Compound | AC50 | outcome
1 | CS(=O)(=O)c1cc(C(F)(F)F)ccc1C(=O)c1cnoc1C1CC1 | 19.1 µM (active) | 
2 | CC(C)N1C(=O)N(c2ccccc2)CSC1=NC(C)(C)C |  | inactive
3 | COCC(=O)N(c1c(C)cccc1C)C(C)C(=O)OC (centres undefined) |  | inactive
4 | O=c1n(Cl)c(=O)n(Cl)c(=O)n1Cl |  | inactive
5 | COP(=S)(OC)SCn1nnc2ccccc2c1=O | 25 µM (active) | 
6 | CC1(C)CON(Cc2ccccc2Cl)C1=O |  | inactive
7 | Nc1c(Cl)c(Cl)nc(C(=O)O)c1Cl |  | inactive
8 | CCCC(=NOCC)C1=C(O)CC(CC(C)SCC)CC1=O (centres undefined) |  | inactive

Biological target: rat Adrenergic, Alpha 1, Non-selective Receptor (Adra1), Adra1a (gene 29412) (UniProt P43140)
Test: NVS_GPCR_rAdra1_NonSelective: NovaScreen (NVS) G Protein-Coupled Receptor Assay for rat Adrenergic, Alpha 1, Non-selective Receptor (Adra1) (AID 2283289)
Summary of the method: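 Rat forebrain membranes; radioligand displacement read by filter-based scintillation counting 1 h after dosing. Primary screen in duplicate at 25 uM; hits (e.g. ≥30% inhibition) rerun as concentration–response to 50 uM max. Fitted versus DMSO.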

Sequence of rat Adrenergic, Alpha 1, Non-selective Receptor (Adra1), Adra1a (gene 29412) (P43140 whole entry, looked up): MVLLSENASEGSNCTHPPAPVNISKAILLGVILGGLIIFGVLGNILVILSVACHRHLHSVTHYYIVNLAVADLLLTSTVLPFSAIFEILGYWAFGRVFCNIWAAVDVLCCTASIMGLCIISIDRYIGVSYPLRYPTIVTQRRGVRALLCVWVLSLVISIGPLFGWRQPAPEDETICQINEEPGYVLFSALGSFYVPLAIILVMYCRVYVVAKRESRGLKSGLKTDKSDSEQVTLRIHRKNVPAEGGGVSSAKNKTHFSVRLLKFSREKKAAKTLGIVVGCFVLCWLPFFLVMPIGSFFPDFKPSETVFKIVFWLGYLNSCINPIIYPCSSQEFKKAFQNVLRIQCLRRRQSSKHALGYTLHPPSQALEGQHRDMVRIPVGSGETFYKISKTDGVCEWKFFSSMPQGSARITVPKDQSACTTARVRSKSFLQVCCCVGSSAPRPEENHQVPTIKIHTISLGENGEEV

Row | Compound | outcome | AC50
9 | CCOc1nc(F)cc2nc(S(=O)(=O)Nc3c(Cl)cccc3Cl)nn12 | inactive | 
10 | Cn1c(-c2ccccc2)cc(-c2ccccc2)[n+]1C |  | 5.28 µM (active)
11 | Cc1ccc(N=CN(C)C=Nc2ccc(C)cc2C)c(C)c1 |  | 1.5 µM (active)

Biological target: human Opioid Receptor Mu (Opiate Mu), OPRM1 (gene 4988) (UniProt P35372)
Test: NVS_GPCR_hOpiate_mu: NovaScreen (NVS) G Protein-Coupled Receptor Assay for human Opioid Receptor Mu (Opiate Mu) (AID 2283290);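 note: hits lower bound tracer signal versus DMSO meaning displacement of the ligand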
Method: NVS_GPCR_hOpiate_mu is a biochemical, single-readout assay that uses extracted gene-proteins from CHO in a cell-free assay. Measurements were taken 2.5 hours after chemical dosing in a 96-well plate.NVS_GPCR_hOpiate_mu is one of one assay component(s) measured or calculated from the NVS_GPCR_hOpiate_mu assay. It is designed to make measurements of radioligand binding, a form of binding reporter, as detected with scintillation counting signals by Filter-based radiodetection technology.Data from the assay component NVS_GPCR_hOpiate_mu was analyzed into 1 assay endpoint. This assay endpoint, NVS_GPCR_hOpiate_mu, was analyzed in the positive analysis fitting direction relative to DMSO as the negative control and baseline of activity. Using a type of binding reporter, loss-of-signal activity can be used to understand changes in the binding as they relate to the gene OPRM1. Furthermore, this assay endpoint can be referred to as a primary readout, because the performed assay has only produced 1 assay endpoint. To generalize the intended target to other relatable targets, this assay endpoint is annotated to the gpcr intended target family, where the subfamily is rhodopsin-like receptor.
(§1) Binding assays used specific radioligands (tritiated, iodinated) with non-radioactive competitive displacement ligands in agonist or antagonist protocols (as indicated) and various reference compounds and inhibitors to titrate specific binding to receptors and transporters. Most enzyme assays (CYPs, kinases, phosphatases, proteases, HDACs) used recombinant protein and specific substrates (fluorescence mostly, some colorimetric and radioactive) and inhibitors, followed by a biochemical separation of substrate and product. All assays for the biochemical HTS were initially run in duplicate at a single concentration (10 uM for CYP450 assays and 25 uM for all others). […] Each assay was run with positive and negative controls, and concurrent controls on every plate. The follow-up (secondary) screen tested active chemical-pairs in concentration series, as well as a few additional assays not tested in the primary screen, some selected negative inactives, and several cases re-run in the concentration series for confirmatory purposes.

Sequence of human Opioid Receptor Mu (Opiate Mu), OPRM1 (gene 4988) (P35372 whole entry, looked up): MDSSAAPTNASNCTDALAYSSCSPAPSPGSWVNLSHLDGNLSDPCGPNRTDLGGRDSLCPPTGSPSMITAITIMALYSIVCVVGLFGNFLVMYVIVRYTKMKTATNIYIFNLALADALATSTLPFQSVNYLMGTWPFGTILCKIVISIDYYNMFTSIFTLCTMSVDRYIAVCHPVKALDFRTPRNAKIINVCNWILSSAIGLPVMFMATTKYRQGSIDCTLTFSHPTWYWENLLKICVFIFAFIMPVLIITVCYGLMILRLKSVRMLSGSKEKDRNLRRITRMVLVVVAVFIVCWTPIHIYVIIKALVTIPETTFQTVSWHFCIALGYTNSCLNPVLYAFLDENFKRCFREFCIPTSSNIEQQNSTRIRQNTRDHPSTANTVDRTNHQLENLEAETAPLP

Row | Compound | AC50 | outcome
12 | CC(C)=CC1C(C(=O)OCc2coc(Cc3ccccc3)c2)C1(C)C (centres undefined) | 7.58 µM (active) | 
13 | CCN(CC)C(=O)C(C)Oc1cccc2ccccc12 (centres undefined) | 14.8 µM (active) | 
14 | CCCCC(O)(Cn1cncn1)c1ccc(Cl)cc1Cl (centres undefined) | 4.96 µM (active) | 
15 | COP(=S)(OC)SCn1nnc2ccccc2c1=O |  | inactive
16 | O=C1C2CC=CCC2C(=O)N1SC(Cl)(Cl)Cl (centres undefined) | 9.7 µM (active) | 

Tested on: guinea pig Atrionatriuretic Peptide Receptor A (ANPA), gene 100135578
Test: NVS_GPCR_gANPA: NovaScreen (NVS) G Protein-Coupled Receptor Assay for guinea pig Atrionatriuretic Peptide Receptor A (ANPA) (AID 2283291)
Summary of the method: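 Radioligand binding to guinea pig cerebellar membranes was measured after 1 h by filter-based scintillation counting. Chemicals were tested in duplicate at 25 uM, with hits run in concentration-response to a maximum of 50 uM. Binding loss was fitted against DMSO.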

Row | Compound | outcome
17 | CS(=O)(=O)c1cc(C(F)(F)F)ccc1C(=O)c1cnoc1C1CC1 | inactive
18 | CCSC(=O)N1CCCCCC1 | inactive
19 | CNC(=O)N(C)c1nnc(C(C)(C)C)s1 | inactive

Biological target: rat Serotonin, 5-Hydroxytryptamine Receptor (5HT), Non-Selective Binding, Htr1a (gene 24473) (UniProt P19327)
Test: NVS_GPCR_r5HT_NonSelective: NovaScreen (NVS) G Protein-Coupled Receptor Assay for rat Serotonin, 5-Hydroxytryptamine Receptor (5HT), Non-Selective Binding (AID 2283295)
Method: (§2) NVS_GPCR_r5HT_NonSelective is a biochemical, single-readout assay that uses extracted gene-proteins from Rat cortical membranes in a tissue-based cell-free assay. Measurements were taken 1 hour after chemical dosing in a 48-well plate.NVS_GPCR_r5HT_NonSelective is one of one assay component(s) measured or calculated from the NVS_GPCR_r5HT_NonSelective assay. It is designed to make measurements of radioligand binding, a form of binding reporter, as detected with scintillation counting signals by Filter-based radiodetection technology.Data from the assay component NVS_GPCR_r5HT_NonSelective was analyzed into 1 assay endpoint. This assay endpoint, NVS_GPCR_r5HT_NonSelective, was analyzed in the positive analysis fitting direction relative to DMSO as the negative control and baseline of activity. Using a type of binding reporter, loss-of-signal activity can be used to understand changes in the binding as they relate to the gene Htr1a. Furthermore, this assay endpoint can be referred to as a primary readout, because the performed assay has only produced 1 assay endpoint. To generalize the intended target to other relatable targets, this assay endpoint is annotated to the gpcr intended target family, where the subfamily is rhodopsin-like receptor.
as §1, with “The follow-up (secondary) screen tested active chemical-pairs in concentration series, as well as a few additional assays not tested in the primary screen, some selected negative inactives, and several cases re-run in the concentration series for confirmatory purposes.” left out

Sequence of rat Serotonin, 5-Hydroxytryptamine Receptor (5HT), Non-Selective Binding, Htr1a (gene 24473) (P19327 whole entry, looked up): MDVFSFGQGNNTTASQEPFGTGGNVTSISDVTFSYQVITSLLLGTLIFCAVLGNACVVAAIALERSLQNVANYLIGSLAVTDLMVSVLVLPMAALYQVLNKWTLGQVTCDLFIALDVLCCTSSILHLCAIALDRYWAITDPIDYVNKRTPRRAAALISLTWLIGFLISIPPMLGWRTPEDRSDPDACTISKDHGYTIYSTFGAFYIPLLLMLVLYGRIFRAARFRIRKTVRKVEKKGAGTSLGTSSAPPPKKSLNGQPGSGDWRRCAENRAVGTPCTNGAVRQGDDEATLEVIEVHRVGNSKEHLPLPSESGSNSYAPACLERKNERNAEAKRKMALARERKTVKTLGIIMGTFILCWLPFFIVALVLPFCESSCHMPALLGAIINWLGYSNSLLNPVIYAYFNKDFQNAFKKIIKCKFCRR

Row | Compound | outcome
20 | N#Cc1c[nH]cc1-c1cccc2c1OC(F)(F)O2 | inactive
21 | COC(=O)N(C(=O)N1CO[C@@]2(C(=O)OC)Cc3cc(Cl)ccc3C2=N1)c1ccc(OC(F)(F)F)cc1 | inactive
22 | Cc1ccc(N=CN(C)C=Nc2ccc(C)cc2C)c(C)c1 | inactive

Biological target: rat Adrenergic, Alpha 1A Receptor (Adra1A), Adra1a (gene 29412) (UniProt P43140)
Test: NVS_GPCR_rAdra1A: NovaScreen (NVS) G Protein-Coupled Receptor Assay for rat Adrenergic, Alpha 1A Receptor (Adra1A) (AID 2283296)
Method: as §2, with “NVS_GPCR_rAdra1A” for “NVS_GPCR_r5HT_NonSelective”, “membranes (pretreated with chlorethyl clonidine-CEC)” for “membranes”, “plate.NVS_GPCR_rAdra1A” for “plate.NVS_GPCR_r5HT_NonSelective”, “NVS_GPCR_rAdra1A,” for “NVS_GPCR_r5HT_NonSelective,”, “Adra1a.” for “Htr1a.”
as §1

Sequence of rat Adrenergic, Alpha 1A Receptor (Adra1A), Adra1a (gene 29412) (P43140 whole entry, looked up): as the sequence (P43140 whole entry, looked up) above

Row | Compound | AC50 | outcome
23 | Cn1c(-c2ccccc2)cc(-c2ccccc2)[n+]1C | 7.91 µM (active) | 
24 | CNC(=O)Oc1cccc2ccccc12 |  | inactive
25 | COP(=O)(OC)O/C(C)=C/C(=O)N(C)C |  | inactive
26 | Cc1ccc(N=CN(C)C=Nc2ccc(C)cc2C)c(C)c1 |  | inactive

Tested on: rat Adrenergic, Alpha 1B Receptor (Adra1B), gene 24173
Test: NVS_GPCR_rAdra1B: NovaScreen (NVS) G Protein-Coupled Receptor Assay for rat Adrenergic, Alpha 1B Receptor (Adra1B) (AID 2283297)
Summary of the method: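 Rat liver membranes, radioligand displacement with filter-based scintillation detection, 1 h incubation. Primary screen in duplicate at 25 uM; actives retested in concentration series; activity relative to DMSO.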

Row | Compound | outcome | AC50
27 | CC1(C)CCC(=Cc2ccc(Cl)cc2)C1(O)Cn1cncn1 (centres undefined) | inactive | 
28 | Cn1c(-c2ccccc2)cc(-c2ccccc2)[n+]1C |  | 16.5 µM (active)
29 | COc1cc(Cl)c(OC)cc1Cl | inactive | 
